Experimental findings from ChEMBL document CHEMBL1961873, “Compounds: GSK PKIS; Assays: Nanosyn kinase panel” (2012) are described below.

Assay [1] addresses MAP/microtubule affinity-regulating kinase 3 (Homo sapiens) (UniProt P27448). Conditions: at 1 µM.
In assay [2] the target is T1, MAP/microtubule affinity-regulating kinase 4 (Homo sapiens) (UniProt Q96L34).
T1 sequence (whole entry): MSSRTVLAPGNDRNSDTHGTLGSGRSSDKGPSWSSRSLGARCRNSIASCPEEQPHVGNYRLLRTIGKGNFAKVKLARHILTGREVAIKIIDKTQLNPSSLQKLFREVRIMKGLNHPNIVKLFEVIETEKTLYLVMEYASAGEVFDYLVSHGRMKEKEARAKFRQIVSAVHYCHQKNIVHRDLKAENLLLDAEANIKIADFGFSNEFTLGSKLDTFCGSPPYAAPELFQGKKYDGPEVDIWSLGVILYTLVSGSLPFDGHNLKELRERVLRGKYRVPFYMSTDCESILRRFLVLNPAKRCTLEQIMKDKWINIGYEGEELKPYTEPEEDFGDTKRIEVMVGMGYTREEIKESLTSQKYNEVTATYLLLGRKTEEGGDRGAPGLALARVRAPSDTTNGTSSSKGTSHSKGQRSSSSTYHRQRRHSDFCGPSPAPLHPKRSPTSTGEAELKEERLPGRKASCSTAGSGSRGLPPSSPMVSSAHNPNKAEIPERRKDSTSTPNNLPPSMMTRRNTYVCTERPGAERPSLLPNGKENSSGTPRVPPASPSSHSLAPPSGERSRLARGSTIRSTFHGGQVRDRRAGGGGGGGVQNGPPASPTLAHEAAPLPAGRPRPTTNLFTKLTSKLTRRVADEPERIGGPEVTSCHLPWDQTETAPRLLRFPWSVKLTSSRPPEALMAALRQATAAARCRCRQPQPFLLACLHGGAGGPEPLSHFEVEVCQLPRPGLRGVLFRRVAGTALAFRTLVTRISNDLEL
The following applies: at 0.1 µM.

The target of assay [3] is T1, MAP/microtubule affinity-regulating kinase 4 (Homo sapiens). Conditions: at 1 µM.
Assay [4] concerns the target Maternal embryonic leucine zipper kinase (Homo sapiens) (UniProt Q14680). The following applies: at 0.1 µM.
Assay [5] has the same target. Conditions: at 1 µM.
Assay [6] deals with MAP kinase-interacting serine/threonine-protein kinase 1 (Homo sapiens) (UniProt Q9BUB5). Conditions: at 0.1 µM.
For assay [7] the target is unchanged. The following applies: at 1 µM.
Assay [8] concerns the target MAP kinase-interacting serine/threonine-protein kinase 2 (Homo sapiens) (UniProt Q9HBH9). The following applies: at 0.1 µM.
For assay [9] the target is unchanged. Conditions: at 1 µM.
In assay [10] the target is Serine/threonine-protein kinase MARK2 (Homo sapiens) (UniProt Q7KZI7). Conditions: at 0.1 µM.
Assay [11] has the same target. The following applies: at 1 µM.
Assay [12] has as its target PAS domain-containing serine/threonine-protein kinase (Homo sapiens) (UniProt Q96RG2). The following applies: at 0.1 µM.
For assay [13] the target is unchanged. The following applies: at 1 µM.
Assay [14] concerns the target Phosphorylase b kinase gamma catalytic chain, skeletal muscle/heart isoform (Homo sapiens) (UniProt Q16816). Conditions: at 0.1 µM.
Assay [15] has the same target. The following applies: at 1 µM.
The target of assay [16] is T2, Phosphorylase b kinase gamma catalytic chain, liver/testis isoform (Homo sapiens) (UniProt P15735).
T2 sequence (whole entry): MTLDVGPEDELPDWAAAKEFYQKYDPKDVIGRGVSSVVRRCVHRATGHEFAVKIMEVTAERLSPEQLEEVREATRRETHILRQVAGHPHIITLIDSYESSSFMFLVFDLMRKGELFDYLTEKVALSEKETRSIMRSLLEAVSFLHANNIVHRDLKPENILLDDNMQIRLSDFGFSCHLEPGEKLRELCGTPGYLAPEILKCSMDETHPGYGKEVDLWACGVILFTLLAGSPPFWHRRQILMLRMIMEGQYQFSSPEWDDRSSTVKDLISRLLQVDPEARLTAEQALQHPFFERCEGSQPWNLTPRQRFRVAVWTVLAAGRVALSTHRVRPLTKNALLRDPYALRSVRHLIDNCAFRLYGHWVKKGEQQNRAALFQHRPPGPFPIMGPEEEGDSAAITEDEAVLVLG
Conditions: at 0.1 µM.

The target of assay [17] is T2, Phosphorylase b kinase gamma catalytic chain, liver/testis isoform (Homo sapiens). Conditions: at 1 µM.
The target of assay [18] is Serine/threonine-protein kinase pim-1 (Homo sapiens) (UniProt P11309). The following applies: at 0.1 µM.
Assay [19] has the same target. Conditions: at 1 µM.
The target of assay [20] is Serine/threonine-protein kinase pim-2 (Homo sapiens) (UniProt Q9P1W9). Conditions: at 0.1 µM.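 Further: reported value is the mean percent inhibition of PIM2, measured in the GSK PKIS kinase inhibitor set screen.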

Sequence of Maternal embryonic leucine zipper kinase (Homo sapiens) (Q14680 whole entry, looked up): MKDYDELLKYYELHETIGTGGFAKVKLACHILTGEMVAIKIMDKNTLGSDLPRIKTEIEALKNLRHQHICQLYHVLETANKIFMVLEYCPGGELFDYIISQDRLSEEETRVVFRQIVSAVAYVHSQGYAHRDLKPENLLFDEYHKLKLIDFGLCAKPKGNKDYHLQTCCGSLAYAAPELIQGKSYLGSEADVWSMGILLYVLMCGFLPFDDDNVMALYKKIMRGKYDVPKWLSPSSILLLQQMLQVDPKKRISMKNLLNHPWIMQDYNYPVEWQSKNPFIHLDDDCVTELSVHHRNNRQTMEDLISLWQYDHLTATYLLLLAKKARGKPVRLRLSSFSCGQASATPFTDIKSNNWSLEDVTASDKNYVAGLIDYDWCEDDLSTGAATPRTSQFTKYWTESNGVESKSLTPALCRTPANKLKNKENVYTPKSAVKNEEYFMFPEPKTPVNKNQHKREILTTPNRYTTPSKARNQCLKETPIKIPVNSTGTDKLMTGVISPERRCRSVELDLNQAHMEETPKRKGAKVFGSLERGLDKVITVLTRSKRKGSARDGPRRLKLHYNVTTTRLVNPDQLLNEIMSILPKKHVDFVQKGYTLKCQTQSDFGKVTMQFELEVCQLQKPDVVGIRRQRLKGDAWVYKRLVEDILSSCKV
Sequence of MAP kinase-interacting serine/threonine-protein kinase 1 (Homo sapiens) (Q9BUB5 whole entry, looked up): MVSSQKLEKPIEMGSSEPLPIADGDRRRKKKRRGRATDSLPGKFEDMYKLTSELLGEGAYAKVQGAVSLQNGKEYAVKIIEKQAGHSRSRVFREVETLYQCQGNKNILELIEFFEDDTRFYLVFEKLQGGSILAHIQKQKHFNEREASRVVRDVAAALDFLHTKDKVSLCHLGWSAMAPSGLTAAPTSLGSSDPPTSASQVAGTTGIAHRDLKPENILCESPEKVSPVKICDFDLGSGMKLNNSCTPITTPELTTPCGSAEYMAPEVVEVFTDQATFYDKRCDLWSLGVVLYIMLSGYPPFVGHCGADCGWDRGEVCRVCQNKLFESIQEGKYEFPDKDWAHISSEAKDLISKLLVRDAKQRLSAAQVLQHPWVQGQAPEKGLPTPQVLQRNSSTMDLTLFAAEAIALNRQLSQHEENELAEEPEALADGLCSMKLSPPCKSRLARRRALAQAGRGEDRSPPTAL
Sequence of Serine/threonine-protein kinase MARK2 (Homo sapiens) (Q7KZI7 whole entry): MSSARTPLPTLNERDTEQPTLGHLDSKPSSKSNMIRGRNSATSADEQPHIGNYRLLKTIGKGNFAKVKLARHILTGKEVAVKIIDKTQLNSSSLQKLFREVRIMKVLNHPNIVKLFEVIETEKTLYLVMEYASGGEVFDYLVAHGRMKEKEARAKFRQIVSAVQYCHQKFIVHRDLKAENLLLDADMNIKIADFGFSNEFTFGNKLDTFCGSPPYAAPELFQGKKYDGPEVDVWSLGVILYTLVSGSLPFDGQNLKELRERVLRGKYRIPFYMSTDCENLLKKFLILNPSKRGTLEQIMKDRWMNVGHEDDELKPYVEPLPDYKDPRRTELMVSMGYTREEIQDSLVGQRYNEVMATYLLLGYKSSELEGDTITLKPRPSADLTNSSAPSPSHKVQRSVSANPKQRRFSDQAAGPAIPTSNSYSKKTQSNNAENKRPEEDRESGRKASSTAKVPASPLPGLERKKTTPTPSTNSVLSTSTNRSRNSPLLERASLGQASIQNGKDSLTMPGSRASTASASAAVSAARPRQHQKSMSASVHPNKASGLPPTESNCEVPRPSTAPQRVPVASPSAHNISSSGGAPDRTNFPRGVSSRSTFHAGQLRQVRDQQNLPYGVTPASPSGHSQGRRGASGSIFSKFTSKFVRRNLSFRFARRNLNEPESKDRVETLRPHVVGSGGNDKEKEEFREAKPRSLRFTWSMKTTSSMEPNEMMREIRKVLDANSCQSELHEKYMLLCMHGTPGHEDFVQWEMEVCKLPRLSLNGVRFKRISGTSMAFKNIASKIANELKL
Sequence of PAS domain-containing serine/threonine-protein kinase (Homo sapiens) (Q96RG2 whole entry, the tested form may be a part): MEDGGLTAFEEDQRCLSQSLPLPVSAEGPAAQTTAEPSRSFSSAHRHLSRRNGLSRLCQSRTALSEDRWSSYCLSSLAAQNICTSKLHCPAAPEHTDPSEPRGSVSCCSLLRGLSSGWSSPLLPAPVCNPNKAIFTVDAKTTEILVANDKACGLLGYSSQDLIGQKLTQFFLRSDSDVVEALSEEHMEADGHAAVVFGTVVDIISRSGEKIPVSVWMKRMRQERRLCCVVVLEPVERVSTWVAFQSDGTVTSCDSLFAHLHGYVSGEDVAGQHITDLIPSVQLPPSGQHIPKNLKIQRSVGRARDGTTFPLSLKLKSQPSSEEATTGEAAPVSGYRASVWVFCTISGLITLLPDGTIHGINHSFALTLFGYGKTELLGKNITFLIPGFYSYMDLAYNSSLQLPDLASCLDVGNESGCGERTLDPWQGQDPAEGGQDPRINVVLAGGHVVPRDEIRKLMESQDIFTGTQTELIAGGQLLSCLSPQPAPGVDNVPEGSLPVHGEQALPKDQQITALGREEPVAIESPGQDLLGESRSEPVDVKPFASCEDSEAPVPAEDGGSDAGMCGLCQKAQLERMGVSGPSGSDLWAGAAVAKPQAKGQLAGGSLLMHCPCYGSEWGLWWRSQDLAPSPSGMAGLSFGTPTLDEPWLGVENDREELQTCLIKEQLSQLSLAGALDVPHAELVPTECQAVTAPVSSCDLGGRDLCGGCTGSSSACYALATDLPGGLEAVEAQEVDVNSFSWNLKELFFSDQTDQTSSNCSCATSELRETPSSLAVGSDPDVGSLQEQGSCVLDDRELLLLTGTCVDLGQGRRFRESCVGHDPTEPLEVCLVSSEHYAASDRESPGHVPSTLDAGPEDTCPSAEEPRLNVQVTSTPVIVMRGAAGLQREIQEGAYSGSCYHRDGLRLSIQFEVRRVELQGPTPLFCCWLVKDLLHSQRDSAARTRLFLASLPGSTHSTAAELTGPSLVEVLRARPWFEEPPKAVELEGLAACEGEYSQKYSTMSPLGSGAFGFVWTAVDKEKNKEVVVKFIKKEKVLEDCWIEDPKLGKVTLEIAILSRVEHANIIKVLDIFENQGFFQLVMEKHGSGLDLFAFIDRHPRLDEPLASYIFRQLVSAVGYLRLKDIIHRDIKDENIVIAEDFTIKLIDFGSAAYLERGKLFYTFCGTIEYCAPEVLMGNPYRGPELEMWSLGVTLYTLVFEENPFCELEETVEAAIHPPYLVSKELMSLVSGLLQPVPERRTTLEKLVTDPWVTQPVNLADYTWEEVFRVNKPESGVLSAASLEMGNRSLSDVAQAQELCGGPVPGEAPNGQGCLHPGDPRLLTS
Sequence of MAP kinase-interacting serine/threonine-protein kinase 2 (Homo sapiens) (Q9HBH9 whole entry, looked up): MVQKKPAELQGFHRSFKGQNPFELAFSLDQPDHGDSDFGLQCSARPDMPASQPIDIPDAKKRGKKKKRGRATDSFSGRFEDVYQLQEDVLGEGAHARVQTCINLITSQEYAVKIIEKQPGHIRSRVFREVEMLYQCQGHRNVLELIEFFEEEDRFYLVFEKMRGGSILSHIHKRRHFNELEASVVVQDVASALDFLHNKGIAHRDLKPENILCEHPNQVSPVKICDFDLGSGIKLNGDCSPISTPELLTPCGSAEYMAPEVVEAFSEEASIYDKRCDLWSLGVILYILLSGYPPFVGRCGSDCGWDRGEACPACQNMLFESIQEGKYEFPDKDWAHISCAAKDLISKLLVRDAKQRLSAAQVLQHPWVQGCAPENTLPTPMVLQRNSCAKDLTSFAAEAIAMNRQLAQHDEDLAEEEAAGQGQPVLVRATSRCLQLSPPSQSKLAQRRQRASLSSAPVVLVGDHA
Sequence of Phosphorylase b kinase gamma catalytic chain, skeletal muscle/heart isoform (Homo sapiens) (Q16816 whole entry, looked up, canonical isoform): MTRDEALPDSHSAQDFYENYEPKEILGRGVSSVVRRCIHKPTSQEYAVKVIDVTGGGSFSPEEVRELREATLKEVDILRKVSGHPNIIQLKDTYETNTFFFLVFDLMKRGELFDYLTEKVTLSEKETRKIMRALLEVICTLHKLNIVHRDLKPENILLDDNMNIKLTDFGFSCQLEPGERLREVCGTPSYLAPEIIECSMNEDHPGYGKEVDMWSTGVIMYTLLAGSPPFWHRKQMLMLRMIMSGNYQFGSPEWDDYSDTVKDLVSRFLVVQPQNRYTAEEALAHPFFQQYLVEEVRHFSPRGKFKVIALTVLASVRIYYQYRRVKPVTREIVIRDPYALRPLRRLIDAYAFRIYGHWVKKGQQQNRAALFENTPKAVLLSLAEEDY
Sequence of MAP/microtubule affinity-regulating kinase 3 (Homo sapiens) (P27448 whole entry, looked up): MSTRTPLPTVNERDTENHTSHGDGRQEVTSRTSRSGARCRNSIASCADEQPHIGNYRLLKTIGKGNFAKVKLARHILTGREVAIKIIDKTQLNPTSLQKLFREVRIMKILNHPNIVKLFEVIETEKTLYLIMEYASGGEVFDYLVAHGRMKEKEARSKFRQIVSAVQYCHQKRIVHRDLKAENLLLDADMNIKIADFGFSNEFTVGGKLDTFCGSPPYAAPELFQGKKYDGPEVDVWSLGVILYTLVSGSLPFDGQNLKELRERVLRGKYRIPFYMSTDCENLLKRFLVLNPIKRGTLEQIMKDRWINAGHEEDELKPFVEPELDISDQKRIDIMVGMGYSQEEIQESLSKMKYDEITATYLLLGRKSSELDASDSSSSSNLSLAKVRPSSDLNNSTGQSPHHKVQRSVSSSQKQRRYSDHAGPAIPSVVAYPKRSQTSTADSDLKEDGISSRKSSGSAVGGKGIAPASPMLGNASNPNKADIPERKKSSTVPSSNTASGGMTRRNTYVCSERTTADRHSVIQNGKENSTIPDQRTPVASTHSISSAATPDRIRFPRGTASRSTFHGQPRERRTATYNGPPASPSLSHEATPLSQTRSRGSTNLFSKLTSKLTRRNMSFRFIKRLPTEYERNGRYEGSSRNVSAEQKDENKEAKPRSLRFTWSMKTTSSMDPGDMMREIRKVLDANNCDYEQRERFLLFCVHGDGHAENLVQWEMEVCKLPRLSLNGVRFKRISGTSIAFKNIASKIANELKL

Regarding `COc1ccccc1-c1cc(/C=C2\C(=O)Nc3ncc(Br)cc32)cc(Br)c1O`, the inhibition in assay [1] was 1.27%; in assay [2], 2.01%; in [3], 5.18%; in assay [4], 4.33%; in [5], 8.21%; in assay [6], 4.21%. The inhibition in assay [7] was 11.7%; in assay [8] it was 7.61%; in assay [9], 40.1%; in assay [10] it was -0.96%; in [11] it was 2.22%; in assay [12], -1.52%. Besides, the inhibition in assay [13] is -3.29%; in [14], 3.58%; in [15], 7.04%; in assay [16], 4.87%; in assay [17], 3.85%; in assay [18], 0.14%. The inhibition in assay [19] amounted to 3.18%; in assay [20], 0.1%.
Turning to `Fc1ccc(Nc2nccc(-c3c(-c4ccc(C(F)(F)F)cc4)nn4ncccc34)n2)cc1F`, the inhibition was determined as 3.91% in assay [1]; 1.29% in assay [2]; 2.56% in [3]; 1.38% in [4]; 3.78% in [5]; 2.72% in [6]. Also, the inhibition was 2.85% in [7]; 0.89% in assay [8]; 2.32% in [9]; -0.1% in [10]; 2.64% in assay [11]; 0.46% in assay [12]. The inhibition in assay [13] was -1.14%; in assay [14] it was -0.56%; in assay [15], 1.84%; in assay [16] it was 3.81%; in [17], 0.35%; in [18], 1.07%. Also, the inhibition amounted to 0.89% in [19] and 0.92% in assay [20].
On to `COc1ccc(Nc2ncc(-c3ccccc3)o2)cc1OC`, for which the inhibition was determined as 26.7% in assay [1]; 2.3% in assay [2]; 19.4% in [3]; 0.74% in assay [4]; 8.76% in assay [5]; 2.58% in assay [6]. Also, the inhibition stood at 28.8% in assay [7]; 4.65% in assay [8]; 26.1% in assay [9]; 1.48% in [10]; 16.8% in assay [11]; 0.54% in assay [12]. In addition, the inhibition in [13] was 0.81%; in assay [14], 5.28%; in [15], 28.9%; in assay [16] it was 0.22%; in [17], 2.01%; in assay [18], 1.41%. Further, the figures for the inhibition in assay [19] and in assay [20] were 2.22% and 1.11%, respectively.
For `CS(=O)(=O)Nc1ccc(-c2cc(-c3ccccc3)cc(C(N)=O)c2N)cc1`, the inhibition in assay [1] was found to be 0.12%; in [2], 0.69%; in assay [3], 0.98%; in assay [4], 3.07%; in assay [5], 7.77%; in [6], 1.45%. Further, the inhibition was 4.03% in [7]; -0.47% in assay [8]; 3.27% in assay [9]; -0.25% in assay [10]; 4.64% in assay [11]; -0.01% in [12]. The inhibition in [13] was -0.36%; in [14] it was 1.44%; in assay [15], 4.26%; in [16] it was 1.4%; in [17], 0.02%; in assay [18], 0.69%. Further, the figures for the inhibition in assay [19] and in assay [20] were 1.67% and -0.48%, respectively.
For the molecule `COc1cccc(-n2ncc3c(N/N=C/c4ccc(C(=O)NCCN(C)C)cc4)ncnc32)c1`, the inhibition in assay [1] was determined as 18.4%; in assay [2], 2.02%; in [3], 16.8%; in assay [4] it was 2.38%; in assay [5] it was 11.5%; in assay [6], 39.4%. The inhibition in assay [7] turned out to be 72.9%; in assay [8], 28.7%; in assay [9], 67.5%; in [10] it was 1.55%; in assay [11], 11.9%; in [12] it was 0.59%. Further, the inhibition in [13] was -0.48%; in [14] it was 5.75%; in [15], 30.5%; in assay [16] it was 3.32%; in [17], 7.38%; in assay [18], 1.53%. Moreover, the inhibition in [19] came out at 8.23%; in assay [20] it was 0.17%.
For `O=C(O[C@H]1CN[C@H](C#Cc2cc3ncnc(Nc4ccc5c(cnn5Cc5ccccc5)c4)c3s2)C1)N1CCOCC1`, the inhibition in assay [1] is 2.28%; in assay [2], 0.43%; in [3], 2.44%; in assay [4], -2.54%; in assay [5] it was -1.35%; in [6], 1.01%. Further, the inhibition in assay [7] is 9.35%; in assay [8], 0.04%; in assay [9] it was 11.5%; in assay [10], -1.65%; in [11] it was 1.58%; in [12], 1.66%. The inhibition in assay [13] is 0.95%; in assay [14], 2.11%; in [15] it was 6.5%; in assay [16], -0.83%; in [17] it was -1.47%; in [18] it was -1.14%. Further, the inhibition in [19] is -0.83%; in [20], -0.43%.
Regarding `CS(=O)(=O)CCNCc1ccoc1-c1ccc2ncnc(Nc3ccc(OCc4ccccc4)cc3)c2c1`, the inhibition in assay [1] is -1.52%; in assay [2], -0.56%; in assay [3], -0.4%; in assay [4] it was -0.71%; in [5], -0.61%; in [6] it was 2%. Further, the inhibition in assay [7] is 4.19%; in assay [8], 0.34%; in assay [9], 5.82%; in assay [10] it was -1.43%; in assay [11], -2.18%; in assay [12], 1.27%. Moreover, the inhibition in assay [13] was 0.16%; in [14], 2.12%; in [15], 3.12%; in [16], 0.65%; in assay [17], 0.15%; in [18] it was 0.23%. Besides, the inhibition in [19] is -0.94%; in assay [20], 0.1%.

What is called inhibition is the change of the read-out against control, counted positive when it falls.
